The record followed here is PubChem BioAssay (NCATS).

SMILES strings stand for the structures. Inconclusive results are not listed. Activity calls are given as the source filed them. Unless noted, calls follow the shape of the dose curve; as a rule, active = well fitted curve in the direction sought with a large enough effect; inconclusive = small, poorly fitted or top-dose-only effect, or another doubt; inactive = no such curve, though single readings can be large; an effect the other way counts as inactive or inconclusive.

A short description of experiment [1]: AP1 Signaling Pathway (AID 357; active = well fitted curve in either direction with a large enough effect, not every such curve was filed as active;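 also: ME-180 reporter cells stimulated with EGF at its EC50 level; % is scaled to controls: 0 for no effect and ±100 for the full control effect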). The following applies: ME-180 AP-1-bla reporter, EGF-induced, beta-lactamase ratio, 5 h; at 7.69 µM (top of the series) unless noted. The gist of the method:
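Beta-lactamase reporter under AP-1 response element, ME-180 background. Stimulus: EC50 EGF. Compound exposure 5 h, 37 °C. Detection: CCF4, 2.5 h RT, 460/530 nm. Values: AC50 from titration.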

Experiment [2] deals with Cytochrome P450 1A2 (Homo sapiens) (UniProt P05177). Put plainly: p450-cyp1a2 (AID 410; calls by dose curve; also: potency is read from the fitted curve at half-maximal effect). The gist of the method: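 Human CYP1A2 (20nM) demethylated Luciferin-ME at its Km (100uM) in 100mM KPO4. After 10 min compound preincubation, NADPH regeneration ran the reaction 60 min at room temperature. Luciferin was read by luminescence, normalized to 57 uM furafylline.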
A short description of experiment [3]: NFAT Signaling Pathway (AID 444; active = well fitted curve in either direction with a large enough effect, not every such curve was filed as active;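 also: carbachol stimulus at about its EC50 of 1 µM final; % is scaled to controls: 0 for no effect and ±100 for the full control effect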). As to conditions: Jurkat NFAT-bla M1, carbachol, beta-lactamase ratio, 5 h; at 7.69 µM (top of the series) unless noted. The gist of the method: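 Read-out: CCF4 FRET ratio (460 nm/530 nm) after 1 h RT dye loading, used for %activity and AC50 from titration series. Cells: Jurkat NFAT-β-lactamase/M1 line, treated with compound plus 1 uM carbachol for 5 h, 37 °C.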

A short description of experiment [4]: Stat Signaling Pathway (AID 446; active = well fitted curve in either direction with a large enough effect, not every such curve was filed as active;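 also: ME-180 cervical cancer cells given 40 pM IL-6 alongside compound; SIE-controlled beta-lactamase reporter measured as 460/530 nm FRET emission ratio; % is scaled to controls: 0 for no effect and ±100 for the full control effect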). The following applies: ME-180 SIE beta-lactamase reporter, IL-6 stimulated, 5 h; at 7.69 µM (top of the series) unless noted. A digest of the protocol: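 Reporter line: ME-180 cervical carcinoma, SIE-beta-lactamase. Treatment: compound with 40 pM IL-6, 5 hrs, 37 C, in low-serum OPTI-MEM with 10 mM HEPES pH 7.3. Detection: 460/530 nm fluorescence.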

Experiment [5] deals with Glucocorticoid receptor (Homo sapiens) (UniProt P04150). The experiment can be described thus: GR-EFC Redistribution (AID 451; calls by dose curve; also: potency is read from the fitted curve at half-maximal effect). The following applies: CHO-K1 GR-EFC translocation, beta-gal luminescence, 2 h. The gist of the method: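 Translocation of GR-ED fusion to nuclear EA restores b-gal, read by luminescence after 1 h room-temperature detection. Engineered CHO-K1 biosensor cells, 1,000/well, exposed 2 h at 37 C to titrations up to 46 uM final.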

In experiment [6] the target is Mitogen-activated protein kinase 10 (Mus musculus) (UniProt Q61831). The experiment can be described thus: JNK3 AlphaScreen Assay (AID 530; active = well fitted curve in either direction with a large enough effect, not every such curve was filed as active;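 also: kinase came from lysate of stimulated human HepG2 cells; signal reports phosphorylation of biotinylated GST-cJun 1-79 at Ser73 with 10 µM ATP; % is scaled to controls: 0 for no effect and ±100 for the full control effect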). A digest of the protocol:
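Room-temperature AlphaScreen kinase assay; pre-activated HepG2 lysate as JNK3 source, biotin-GST-cJun(1-79) substrate, 10 uM ATP, compound 15 min preincubation.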

Experiment [7] addresses 3',5'-cyclic-AMP phosphodiesterase 4B (Homo sapiens) (UniProt Q07343). Put plainly: qHTS Assay for Inhibitors of PDE-IV (AID 607; active = well fitted activation curve with a large enough effect in the main read-out, with a control signal flat, not every such curve was filed as active; also: % of control where 0% means no effect). The gist of the method: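 Cell-based read-out of cAMP via a modified cyclic nucleotide-gated channel and membrane potential dye (535/590 nm) in HEK293 cells expressing PDE4 endogenously. Compounds tested up to 22.9 uM final; 100 uM RO 20-1724 reference.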
Background: qHTS replaces the single test concentration by a dilution series.

Experiment [8] can be described thus: qHTS Assay for Lipid Storage Modulators (AID 1519; calls by dose curve). The following applies: Drosophila S3 cells, BODIPY lipid droplet/cell ratio, laser cytometry, cells loaded with oleic acid; for activity change, negative = inhibition: at 57.5 µM (top of the series). The gist of the method: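 Cells seeded at 5,000 per well were treated with compounds over a concentration series and loaded with oleic acid (400 uM, as added). Lipid droplet fluorescence (488 nm excitation, 500-530 nm channel) was read by laser-scanning cytometry and normalized to 20 uM Triacsin C.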

The target of experiment [9] is Dual specificity protein kinase CLK4 (Homo sapiens) (UniProt Q9HAZ1). Put plainly: qHTS Assay for Inhibitors of CDC-like Kinase 4 (Kinase-Glo Assay) (AID 1770). Also: nearly all actives have a fitted effect of over 65% in size. Also: potency is read from the fitted curve at half-maximal effect. A digest of the protocol: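 Inhibition was judged from remaining ATP, measured by Ultra-Glo luciferase bioluminescence after Clk4 (25 nM) had acted on RS peptide at 1 uM ATP for 4.5 hours, room temperature.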

The target is the same in experiment [10]. The experiment can be described thus: qHTS Assay for Inhibitors of CDC-like Kinase 4 (ADP-Glo Assay) (AID 1771). Also: nearly all actives have a fitted effect of over 70% in size. Also: potency is read from the fitted curve at half-maximal effect. The gist of the method: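 Clk4 (25 nM) was incubated 1 hr at room temperature with 100 uM RS repeat peptide and 1 uM ATP in buffer with 2 mM MgCl2, 0.5 mM EGTA, 2.5 mM DTT. ADP formed was quantified by ADP-Glo luminescence.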
For experiment [11] the target is unchanged. Put plainly: qHTS Assay for Inhibitors of CDC-like Kinase 4 (ADP-FP Assay) (AID 1795). Also: nearly all actives have a fitted effect of over 60% in size. Also: potency is read from the fitted curve at half-maximal effect. A digest of the protocol:
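Inhibition of ADP formation by 6.25 nM Clk4 is measured using 1 uM ATP and 100 uM RS repeat peptide over one hour. Produced ADP displaces a fluorescent tracer from antibody, lowering polarization.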

Experiment [12] deals with Ubiquitin carboxyl-terminal hydrolase 1 (Homo sapiens) (UniProt O94782). Put plainly: Inhibitors of USP1/UAF1: Pilot qHTS (AID 504865).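 Also: rhodamine fluorescence freed from ubiquitin-rhodamine substrate followed over time; top concentration of the series differs between compounds; % is scaled to controls: 0 for no effect and ±100 for the full control effect; nearly all actives have a fitted effect of over 35% in size.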 The gist of the method:
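Kinetic fluorescence assay: 1nM USP1/UAF1, 15 min compound preincubation, then 150nM Ub-Rho; 480/540 nm.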

A short description of experiment [13]: Primary qHTS for small molecule stabilizers of the endoplasmic reticulum resident proteome: Secreted ER Calcium Modulated Protein (SERCaMP) assay (AID 1508630). Also: % is scaled to controls: 0 for no effect and ±100 for the full control effect. A digest of the protocol:
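GLuc-SERCaMP-expressing SH-SY5Y cells, pretreated 16 h with compound, are challenged with thapsigargin to empty ER calcium stores; after 4 h, coelenterazine is added directly to the medium and luminescence is imaged.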

The target in experiment [14] is Glucocorticoid receptor (Homo sapiens) (UniProt P04150). Put plainly: GR-GFP Redistribution (AID 450;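 active = compounds whose dose series gives a full or clear partial fitted curve of increased nuclear translocation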; also: potency is read from the fitted curve at half-maximal effect). As to conditions: U2OS GR-GFP nuclear translocation, laser cytometry, 2 h.
Experiment [15] concerns the target Cytochrome P450 3A4 (Homo sapiens) (UniProt P08684). The experiment can be described thus: qHTS Assay for Inhibitors and Substrates of Cytochrome P450 3A4 (AID 884). Also: potency is read from the fitted curve at half-maximal effect; nearly all actives have a fitted effect of over 50% in size. A digest of the protocol:
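20 nM human CYP3A4 with 25 uM Luciferin-PPXE (at KM) in 200 mM KPO4, preincubated 10 min with compound; NADPH regeneration started a 60 min RT reaction. Luciferin detected by luminescence, normalized to 57 uM ketoconazole as full inhibition.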

For experiment [16] the target is unchanged. The experiment can be described thus: qHTS Assay for Activators of Cytochrome P450 3A4 (AID 885). Also: nearly all actives have a fitted effect of over 65% in size. A digest of the protocol:
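Signal was normalized against complete inhibition by 57 uM ketoconazole. The reaction used 20nM CYP3A4 with 25uM Luciferin-PPXE, 10-min compound preincubation and a 60-min NADPH-supported step at RT.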

Experiment [17] concerns the target Lysosomal acid glucosylceramidase (Homo sapiens) (UniProt P04062). The experiment can be described thus: Glucocerebrosidase-p2 (AID 348; in the data active = potency below about 10 µM; also: potency is read from the fitted curve at half-maximal effect). The following applies: purified GBA, blue fluorogenic substrate, 40 min. A digest of the protocol:
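Compounds titrated from 0.6 nM upwards against 0.2 nM enzyme in pH 5.9 citric acid/KH2PO4, taurocholate, tween-20; blue fluorogenic substrate 80 uM, 40 min room temperature, stopped and read Ex 365/Em 440 for AC50.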

Experiment [18] is described as follows: qHTS Assay for Identification of Small Molecule Agonists for Hypoxia Response Element Signaling Pathway (AID 914; active = well fitted activation curve with a large enough effect in the signal ratio, with a control signal flat, not every such curve was filed as active; the % refers to the signal ratio; also: potency is read from the fitted curve at half-maximal effect). The following applies: ME-180 (cervical carcinoma) HRE-bla reporter, beta-lactamase ratio, CoCl2, 17 h; activation: stronger effect = higher value. A digest of the protocol: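 HRE-bla ME-180 cells, overnight plating in Opti-MEM with 0.5% dialyzed FBS; cpd titration + EC50 CoCl2, 17 h, 37 degrees Celsius; CCF4 2.5 h RT; 460/530 nm ratio; AC50.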

Where [19] appears, read: measured here: cell count channel max response.
The mark [20] stands for this setting: measured here: lipid channel max response.

Sequence of Ubiquitin carboxyl-terminal hydrolase 1 (Homo sapiens) (O94782 whole entry, looked up): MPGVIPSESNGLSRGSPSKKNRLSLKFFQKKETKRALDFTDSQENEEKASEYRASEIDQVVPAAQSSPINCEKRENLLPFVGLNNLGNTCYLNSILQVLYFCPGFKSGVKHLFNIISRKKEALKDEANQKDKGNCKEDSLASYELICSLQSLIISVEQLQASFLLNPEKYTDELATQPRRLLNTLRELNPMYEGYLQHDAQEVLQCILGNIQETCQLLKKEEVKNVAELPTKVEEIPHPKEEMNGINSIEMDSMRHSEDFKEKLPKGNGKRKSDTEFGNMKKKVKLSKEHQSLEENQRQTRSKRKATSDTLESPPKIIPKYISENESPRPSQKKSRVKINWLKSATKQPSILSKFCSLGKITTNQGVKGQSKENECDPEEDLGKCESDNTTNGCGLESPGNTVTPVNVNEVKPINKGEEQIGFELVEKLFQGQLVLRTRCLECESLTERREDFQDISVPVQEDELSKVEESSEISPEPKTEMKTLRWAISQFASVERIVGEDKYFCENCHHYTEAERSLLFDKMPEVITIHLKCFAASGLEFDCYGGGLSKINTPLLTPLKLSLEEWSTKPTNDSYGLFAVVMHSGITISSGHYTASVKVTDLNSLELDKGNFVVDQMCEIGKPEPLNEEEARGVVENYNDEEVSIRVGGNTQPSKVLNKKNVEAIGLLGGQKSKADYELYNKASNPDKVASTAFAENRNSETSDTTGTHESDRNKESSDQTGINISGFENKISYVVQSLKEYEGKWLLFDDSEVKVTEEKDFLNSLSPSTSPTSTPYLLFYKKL
Sequence of Cytochrome P450 3A4 (Homo sapiens) (P08684 whole entry, looked up): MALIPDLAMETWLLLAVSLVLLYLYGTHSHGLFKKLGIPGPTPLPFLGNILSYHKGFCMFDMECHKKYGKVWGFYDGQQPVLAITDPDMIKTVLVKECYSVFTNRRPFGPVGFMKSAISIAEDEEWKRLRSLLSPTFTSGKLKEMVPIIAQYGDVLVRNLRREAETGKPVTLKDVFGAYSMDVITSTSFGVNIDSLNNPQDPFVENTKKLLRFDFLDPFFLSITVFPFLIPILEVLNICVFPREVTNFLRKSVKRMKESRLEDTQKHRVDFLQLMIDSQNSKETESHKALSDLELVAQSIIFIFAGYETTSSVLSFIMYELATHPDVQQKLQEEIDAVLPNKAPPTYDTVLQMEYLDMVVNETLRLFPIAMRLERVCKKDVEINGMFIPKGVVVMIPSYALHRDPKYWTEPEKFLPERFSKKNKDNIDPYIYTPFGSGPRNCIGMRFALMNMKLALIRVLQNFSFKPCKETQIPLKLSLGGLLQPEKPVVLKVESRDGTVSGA
Sequence of Dual specificity protein kinase CLK4 (Homo sapiens) (Q9HAZ1 whole entry, looked up): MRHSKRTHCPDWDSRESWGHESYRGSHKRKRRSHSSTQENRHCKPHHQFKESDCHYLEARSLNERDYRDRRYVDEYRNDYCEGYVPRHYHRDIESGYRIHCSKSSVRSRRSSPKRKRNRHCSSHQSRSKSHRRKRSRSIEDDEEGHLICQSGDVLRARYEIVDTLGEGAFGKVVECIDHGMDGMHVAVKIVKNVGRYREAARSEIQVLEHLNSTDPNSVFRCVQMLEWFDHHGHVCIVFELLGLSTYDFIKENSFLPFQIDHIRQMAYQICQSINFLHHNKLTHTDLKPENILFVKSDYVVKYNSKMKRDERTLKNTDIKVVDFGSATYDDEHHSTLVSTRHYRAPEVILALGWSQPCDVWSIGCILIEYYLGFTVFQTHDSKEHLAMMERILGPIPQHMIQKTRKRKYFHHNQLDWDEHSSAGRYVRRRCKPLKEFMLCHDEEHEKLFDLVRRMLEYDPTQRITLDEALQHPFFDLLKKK
Sequence of 3',5'-cyclic-AMP phosphodiesterase 4B (Homo sapiens) (Q07343 whole entry, looked up): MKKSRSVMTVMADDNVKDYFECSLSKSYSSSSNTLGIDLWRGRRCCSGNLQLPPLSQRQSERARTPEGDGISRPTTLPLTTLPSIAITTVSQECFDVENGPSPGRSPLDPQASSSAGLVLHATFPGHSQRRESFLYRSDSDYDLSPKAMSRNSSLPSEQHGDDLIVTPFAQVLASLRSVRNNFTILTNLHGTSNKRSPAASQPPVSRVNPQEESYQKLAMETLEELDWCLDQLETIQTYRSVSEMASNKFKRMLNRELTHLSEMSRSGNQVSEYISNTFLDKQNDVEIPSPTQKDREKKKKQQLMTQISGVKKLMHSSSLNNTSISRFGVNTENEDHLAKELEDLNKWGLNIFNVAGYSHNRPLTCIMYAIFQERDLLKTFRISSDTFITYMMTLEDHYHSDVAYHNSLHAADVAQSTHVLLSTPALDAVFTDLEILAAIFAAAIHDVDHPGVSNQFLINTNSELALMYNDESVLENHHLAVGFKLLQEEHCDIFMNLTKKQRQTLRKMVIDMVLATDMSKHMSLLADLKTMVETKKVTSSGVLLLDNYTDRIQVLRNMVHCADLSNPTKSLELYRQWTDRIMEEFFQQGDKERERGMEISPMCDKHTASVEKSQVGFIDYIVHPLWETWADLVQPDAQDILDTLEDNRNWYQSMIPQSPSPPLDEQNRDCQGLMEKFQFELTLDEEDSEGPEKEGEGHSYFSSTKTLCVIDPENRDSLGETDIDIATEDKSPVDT
Sequence of Lysosomal acid glucosylceramidase (Homo sapiens) (P04062 whole entry, looked up): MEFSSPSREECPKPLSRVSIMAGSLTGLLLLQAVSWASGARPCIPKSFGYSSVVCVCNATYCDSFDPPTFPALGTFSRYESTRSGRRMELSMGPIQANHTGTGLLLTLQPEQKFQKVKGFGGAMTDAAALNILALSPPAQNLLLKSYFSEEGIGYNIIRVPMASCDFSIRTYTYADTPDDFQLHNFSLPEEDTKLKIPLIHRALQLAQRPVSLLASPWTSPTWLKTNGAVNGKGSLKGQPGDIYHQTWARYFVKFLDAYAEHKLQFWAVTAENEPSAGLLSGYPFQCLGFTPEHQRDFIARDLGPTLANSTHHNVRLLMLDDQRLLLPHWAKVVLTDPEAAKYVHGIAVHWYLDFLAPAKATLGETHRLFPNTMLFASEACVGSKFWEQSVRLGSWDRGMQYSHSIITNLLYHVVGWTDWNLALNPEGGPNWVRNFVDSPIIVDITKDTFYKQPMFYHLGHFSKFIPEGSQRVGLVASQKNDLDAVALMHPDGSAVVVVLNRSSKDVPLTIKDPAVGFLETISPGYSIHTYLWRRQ
Sequence of Glucocorticoid receptor (Homo sapiens) (P04150 whole entry, looked up, the tested form may be a part): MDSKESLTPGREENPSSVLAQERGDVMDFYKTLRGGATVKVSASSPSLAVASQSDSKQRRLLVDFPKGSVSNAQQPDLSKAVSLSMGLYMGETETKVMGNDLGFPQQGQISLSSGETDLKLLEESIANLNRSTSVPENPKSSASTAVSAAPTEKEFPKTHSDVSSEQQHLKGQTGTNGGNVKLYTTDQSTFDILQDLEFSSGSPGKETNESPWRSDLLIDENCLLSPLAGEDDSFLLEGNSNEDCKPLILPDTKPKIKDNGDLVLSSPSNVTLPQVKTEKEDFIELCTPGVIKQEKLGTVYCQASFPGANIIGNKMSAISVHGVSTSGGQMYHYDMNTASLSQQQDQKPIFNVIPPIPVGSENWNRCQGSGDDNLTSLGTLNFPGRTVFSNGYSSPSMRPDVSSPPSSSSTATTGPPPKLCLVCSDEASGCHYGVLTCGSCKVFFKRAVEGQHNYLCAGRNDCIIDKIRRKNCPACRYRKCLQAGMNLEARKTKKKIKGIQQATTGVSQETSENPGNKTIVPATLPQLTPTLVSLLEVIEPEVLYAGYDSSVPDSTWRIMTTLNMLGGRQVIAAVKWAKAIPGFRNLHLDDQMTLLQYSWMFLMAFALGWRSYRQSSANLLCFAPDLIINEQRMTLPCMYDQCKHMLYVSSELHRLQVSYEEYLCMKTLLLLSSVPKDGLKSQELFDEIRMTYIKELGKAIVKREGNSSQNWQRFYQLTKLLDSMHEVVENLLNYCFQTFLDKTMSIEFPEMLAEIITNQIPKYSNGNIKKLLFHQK
Sequence of Cytochrome P450 1A2 (Homo sapiens) (P05177 whole entry, looked up): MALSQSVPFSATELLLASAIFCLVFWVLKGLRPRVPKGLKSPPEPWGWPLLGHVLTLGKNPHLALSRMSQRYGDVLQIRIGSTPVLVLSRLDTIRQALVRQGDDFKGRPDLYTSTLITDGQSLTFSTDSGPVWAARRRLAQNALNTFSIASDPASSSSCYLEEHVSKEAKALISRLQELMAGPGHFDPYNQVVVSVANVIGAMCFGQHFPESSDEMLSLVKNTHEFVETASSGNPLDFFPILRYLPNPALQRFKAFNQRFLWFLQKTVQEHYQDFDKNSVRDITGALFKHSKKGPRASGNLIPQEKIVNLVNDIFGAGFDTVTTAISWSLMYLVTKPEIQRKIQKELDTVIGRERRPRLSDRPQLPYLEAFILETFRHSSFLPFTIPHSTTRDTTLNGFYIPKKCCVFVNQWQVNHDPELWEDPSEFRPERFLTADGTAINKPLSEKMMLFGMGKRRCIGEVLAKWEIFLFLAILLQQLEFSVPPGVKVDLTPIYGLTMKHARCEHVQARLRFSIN

For `CN1CCN(c2ccnc(-c3ccoc3)n2)CC1`, the activity change, negative = inhibition in experiment [1] was 21.7% (inactive); in experiment [3], -15.5% (inactive); in [8] it was 0.402% (inactive). Also, the Potency is 12.6 µM (active) in [2] and > 46 µM (inactive) in [5]. For the same compound, the activity, negative = inhibition in [4] was 11.2% (inactive). For the same compound, the compound was classed as inactive in [6]. Also, the Potency entry in [7], in [9], in [10], in experiment [11], in [12] and in experiment [13] was “inactive” in each case. For the same compound, the max response in [8] (setting [19]) and in experiment [8] (setting [20]) was 20.2% in each case.
For `c1cncc(CNc2ncncc2-c2cccnc2)c1`, the activity change, negative = inhibition was 3.11% (inactive) in experiment [1], 1.94% (inactive) in [3] and 2.51% (inactive) in [8]. In addition, the Potency is 5.01 µM (active) in [2], > 46 µM (inactive) in experiment [14], > 46 µM (inactive) in experiment [5] and 2 µM (active) in experiment [15]. Moreover, the activity, negative = inhibition in experiment [4] was 12.2% (inactive). Besides, the outcome in [6] was inactive. Moreover, the Potency entry in experiment [7], in [16], in experiment [9], in experiment [10], in experiment [11] and in experiment [13] was “inactive” each time. The max response in experiment [8] (setting [19]) came to 25.3%; in [8] (setting [20]), 26.2%.
With `COCCn1c(=O)c(C)nc2cnc(N(C)C)nc21`, the values for the activity change, negative = inhibition in experiment [1], in [3] and in experiment [8] were 3.65% (inactive), 13.3% (inactive) and 4.96% (inactive), respectively. Moreover, the results for the Potency in [2], in experiment [14] and in experiment [5] were 3.98 µM (active), > 9.22 µM (inactive) and > 46 µM (inactive), respectively. Further, in experiment [4], the activity, negative = inhibition is -5.78% (inactive). Moreover, in experiment [6], the result was inactive. Besides, the Potency result in experiment [7], in experiment [9], in experiment [10], in [11], in experiment [12] and in experiment [13] was “inactive” each time. The max response in experiment [8] (setting [19]) stood at 17.2%; in [8] (setting [20]) it was 22.8%.
On to `CCNc1ncc2nc(-c3ccccc3)c(=O)n(Cc3cccs3)c2n1`, for which the Potency in [17] is > 11.4 µM (inactive); in experiment [2] it was 0.316 µM (active); in experiment [14], > 9.22 µM (inactive); in experiment [5], > 46 µM (inactive); in experiment [18] it was 3.16 µM (active). Further, the outcome in [6] was inactive. The Potency entry in experiment [16], in experiment [9], in experiment [10], in [11], in experiment [12] and in experiment [13] was “inactive” each time. Moreover, the activity change, negative = inhibition in experiment [8] is 1.76% (inactive). Besides, the results for the max response in experiment [8] (setting [19]) and in experiment [8] (setting [20]) were 17.2% and 16%, respectively.
As to `CN(C)c1ncc2nc(-c3ccccc3)c(=O)n(Cc3ccc(F)cc3)c2n1`, the Potency was > 11.4 µM (inactive) in experiment [17]; 12.6 µM (active) in experiment [2]; > 9.22 µM (inactive) in experiment [14]; > 46 µM (inactive) in experiment [5]; 0.501 µM (active) in experiment [18]. Further, the activity, negative = inhibition in experiment [4] is 178% [activator] (active). Moreover, the Potency entry in experiment [7], in experiment [9], in experiment [10], in [11], in experiment [12] and in [13] was “inactive” throughout. Further, the activity change, negative = inhibition in experiment [8] is 0.549% (inactive). The max response in [8] (setting [19]) came out at 7.88%; in experiment [8] (setting [20]), 4.69%.
With `CC(=O)NCCNc1ncnc2ccc(-c3ccoc3)cc12`, the results for the activity change, negative = inhibition in experiment [1], in experiment [3] and in experiment [8] were -5.21% (inactive), 17.6% (inactive) and 1.77% (inactive), respectively. Besides, the Potency was 12.6 µM (active) in experiment [2]; > 46 µM (inactive) in experiment [14]; > 46 µM (inactive) in [5]; 0.891 µM (active) in [9]; 1 µM (active) in experiment [10]; 0.355 µM (active) in experiment [11]. Besides, the activity, negative = inhibition in experiment [4] was 3.17% (inactive). Besides, the compound was classed as inactive in experiment [6]. Moreover, the Potency result in experiment [7], in experiment [12] and in experiment [13] was “inactive” each time. Further, the max response in experiment [8] (setting [19]) is -0.704%; in [8] (setting [20]) it was -3.36%.
For the compound `COCCNc1ncnc2ccc(-c3cccnc3)cc12`, the Potency in experiment [17] is > 11.4 µM (inactive); in [14], > 46 µM (inactive); in experiment [5], > 46 µM (inactive); in experiment [9] it was 12.6 µM (active); in [10] it was 12.6 µM (active); in experiment [11] it was 10 µM (active). Moreover, in experiment [4], the activity, negative = inhibition was 18% (inactive). Moreover, in [6], the compound was classed as inactive. For the same compound, the Potency result in experiment [7], in experiment [16], in [12] and in [13] was “inactive” each time. Further, the activity change, negative = inhibition in experiment [8] was 5.11% (inactive). In addition, the max response is -1.43% in [8] (setting [19]) and -8.04% in experiment [8] (setting [20]).
